# Measured values as given in PubChem BioAssay AID720650 (Broad Institute, 2013).
# A number with no mark means an inactive call. Activity calls are given as the source filed them. No rule for the calls is given here.
# Experiment: Biochemical counterscreen for C difficile toxins, absence of UDPG, inhibitor dose response (AID 720650)
# Conditions: series mostly up to 19.5 µM
row,Compound,AC50
1,CCSc1nnc(NC(=O)C2CC2c2ccccc2)s1 (centres undefined),inactive
2,O=C(NC(=S)Nc1ccc(O)cc1)c1ccccc1Cl,13.3 µM (active)
3,CC(=O)Nc1n[nH]c(=S)s1,> 39 µM
4,COc1ccc(/C=C/c2onc(C)c2S(=O)(=O)N2CCC(C(=O)N3CCC(C)CC3)CC2)cc1,inactive
5,CCCNC(=O)C1CC(=O)N(c2ccc(OCC)cc2)C1 (centres undefined),inactive
6,CC(=O)Oc1ccc(/C=N/NC(=O)CCSc2ccccc2)cc1,inactive
7,CCC(=O)Nc1ccc2c(c1)OC[C@@H](C)N(C(=O)NC(C)C)C[C@H](C)[C@H](OC)CN(C)C2=O,inactive
8,CCOc1ccccc1/C=C/c1onc(C)c1S(=O)(=O)N1CCC(C(=O)NC)CC1,inactive
9,Cc1cccc(/C=C/c2onc(C)c2S(=O)(=O)N2CCC(C(=O)N3CCCCCC3)CC2)c1,inactive
10,Cc1cc(N/N=C/c2ccc(O)cc2)c2cccc(C)c2n1,16.3 µM (active)
11,COc1cccc(Oc2ccc3nnc(C(F)(F)F)n3n2)c1,inactive
12,Cc1cnc(C(=O)OCC(=O)N2C(C)CCCC2C)cn1 (centres undefined),inactive
13,CCc1ccc(Nc2n[n+](-c3ccccc3)c(-c3ccc(OC)c(Br)c3)s2)cc1,inactive
14,CC1C(=O)C(C)C(c2ccc([N+](=O)[O-])cc2)NC1c1ccc([N+](=O)[O-])cc1 (centres undefined),inactive
15,CCOC(=O)c1ccc2ncc(-c3ccccc3)nc2c1,inactive
16,O=CN(c1ccccc1)c1ccc2ccccc2c1,inactive
17,COc1ccc(Br)cc1C(=O)Nc1ccc(O)cc1,9.64 µM (active)
18,CC(C)(C)C(=O)C1=C(O)C(=O)N(c2ccccc2)C1c1ccccc1 (centres undefined),> 39 µM
19,Fc1ccc(-c2nc3ccc(Br)cn3c2Cc2ccccc2)cc1,inactive
20,COCC(=O)N1CC[C@@H]2[C@@H](CO)N(C)c3ccc(-c4ccccc4)cc3[C@@H]21,3.88 µM (active)

row,Compound,AC50
1,Cc1nc(SCC(=O)N2CCNC2=O)c(C#N)c(C)c1C,inactive
2,CNC(=O)C[C@@H]1CC[C@H]2[C@H](COc3ccc(NS(=O)(=O)c4ccccc4C)cc3C(=O)N2C)O1,inactive
3,O=C(Nc1ccccc1F)N1C[C@@H]2N[C@H](C1)C2c1ccc(-c2cccc(F)c2)cc1 (some centres undefined),inactive
4,O=c1c2ccc(Cl)cc2[nH]c(=S)n1-c1cccnc1,inactive
5,COc1ccc(CC(=O)C2C(=O)N(C)c3ccccc32)cc1OC (centres undefined),inactive
6,CCCn1c(N)c(C(=O)COC(=O)c2cccc(S(=O)(=O)N3CCOCC3)c2)c(=O)[nH]c1=O,inactive
7,CSc1ccc(/C=N/N2CCN(Cc3ccc(Cl)cc3)CC2)cc1,inactive
8,CN1CCN(CC(=O)Nc2cc(N(C)C)nc3ccccc23)CC1,inactive
9,CCC(=O)c1cn(CC(=O)Nc2cccc(C)c2C)c2ccccc12,inactive
10,CCOC(=O)c1cccc(NC(=O)CCNS(=O)(=O)c2cccc3nonc23)c1,inactive
11,Cc1ccc(S(=O)(=O)Oc2ccc(/C=N/NC(=O)c3nn(C)cc3[N+](=O)[O-])cc2)cc1,inactive
12,COc1cccc(C(=O)COC(=O)c2ccc(NC(=O)c3ccccc3)cc2)c1,inactive
13,CCS(=O)(=O)c1ccc2oc(Nc3ccc(C(C)(C)C)cc3)nc2c1,inactive
14,Oc1ccc(-c2cn3ccccc3n2)cc1,4.42 µM (active)
15,COc1ccc(C2=NS(=O)(=O)N(C)C(C(=O)NCc3ccccc3)=C2)cc1OC,inactive
16,COc1ccc(CNC(=O)c2cc3c(s2)CN(Cc2ccccc2)C3)cc1,inactive
17,CS(=O)(=O)N1CCc2cc(C(=O)Nc3ccc(O)cc3)ccc21,14.8 µM (active)
18,O=C(OCn1nnc2ccccc2c1=O)c1cc2ccccc2o1,inactive
19,CNC(=S)N/N=C/c1c(C(=O)OC)cnn1-c1ccc(F)cc1F,inactive
